# Hits are enriched below; roughly 4.7% of the tested compounds scored in any of these assays.
# TRHR ag: qHTS for Small Molecule Agonists and Allosteric Enhancers of Human TRH Receptor: Primary Screen for Agonists | hit rate 0.18% among 360,000 | Thyrotropin-releasing hormone receptor (Homo sapiens), P34981 | TRHR cells, calcium flux fluo-8, FDSS agonist mode | AID 493084, 2011 | activation, % at 2 µM; further: 0% is about no effect
#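 Read-out: compound-evoked intracellular calcium rise in TRHR cells, fluo-8 dye, kinetic FDSS fluorescence at 1 s/cycle following a 10-cycle baseline. Cells cultured overnight before dye loading (30 min–1.5 h, RT).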
# TRHR PAM: qHTS for Small Molecule Agonists and Allosteric Enhancers of Human TRH Receptor: Primary Screen for Enhancers. enhancement, % at 2 µM. TRHR cells, fluo-8 calcium fluorescence, EC20 TRH enhancement. Thyrotropin-releasing hormone receptor (Homo sapiens), P34981. hit rate 0.66% among 360,000; in the data active means enhancement above about 30%; further: 0% is about no effect
#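 TRHR-expressing cells loaded with fluo-8 calcium dye were read kinetically (ex 480/em 530) during compound addition, then stimulated with an EC20 of TRH (10 nM final). Enhancement of the Gq-mediated intracellular calcium response was scored.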
# D1 potentiator: Potentiators of Human D1 Dopamine Receptor: qHTS; D(1A) dopamine receptor (Homo sapiens), P21728; HEK293 TREx D1 cells, calcium flux, dopamine EC20 potentiation; potentiation, % at 10 µM; hit rate 0.036% among 360,000; AID 504651, 2011; in the data active means potentiation above about 30%; further: 0% is about no effect
# Target sequence (P21728 whole entry, looked up): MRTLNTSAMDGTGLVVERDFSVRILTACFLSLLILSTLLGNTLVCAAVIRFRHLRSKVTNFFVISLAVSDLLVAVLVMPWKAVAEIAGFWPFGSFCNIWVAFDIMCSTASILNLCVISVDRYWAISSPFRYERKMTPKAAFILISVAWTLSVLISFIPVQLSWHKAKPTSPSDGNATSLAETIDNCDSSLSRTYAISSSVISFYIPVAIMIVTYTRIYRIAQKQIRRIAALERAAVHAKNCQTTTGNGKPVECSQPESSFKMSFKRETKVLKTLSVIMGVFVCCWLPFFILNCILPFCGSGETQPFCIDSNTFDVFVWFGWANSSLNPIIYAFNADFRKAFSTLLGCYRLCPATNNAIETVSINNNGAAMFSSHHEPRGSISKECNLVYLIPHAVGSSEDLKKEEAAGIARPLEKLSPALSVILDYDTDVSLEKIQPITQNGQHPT
# D1 ag: Allosteric Agonists of the Human D1 Dopamine Receptor: qHTS | activation, % at 2 µM | HEK293 T-REx D1 cells, calcium flux, agonist mode | D(1A) dopamine receptor (Homo sapiens), P21728 | hit rate 1% among 360,000; further: 0% is about no effect
#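 Inducible HEK293 T-REx D1 cells, force-coupled to calcium signalling, were plated at 4000 cells/well with tetracycline and held overnight at 30 C. After no-wash calcium dye loading, compound-evoked calcium rise over 180 s flagged agonists.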
# D1 antagonist: Antagonist of Human D 1 Dopamine Receptor: qHTS; D(1A) dopamine receptor (Homo sapiens), P21728; HEK293 TREx D1 cells, calcium flux, dopamine EC80; active compounds read low; activity change, negative = inhibition, % at 10 µM; hit rate 3.2% among 360,000; in the data active means activity change below about -30%; further: on the % scale 0 is the no-effect control and ±100 the full control effect
#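 Calcium flux readout: force-coupled, inducible Hek293 Trex D1 line, cells induced overnight at 30 C with tetracycline, dye-loaded 30–90 min at RT. Antagonism scored against EC80 dopamine challenge given 180 s after compound.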
# An asterisk follows results filed as active; . = not tested or not shown; ! = a repeat was not active. Unless noted, no stated cut-off is given here; in the data, active means activation above about 30%; inactive means the rest.
SMILES,TRHR ag,TRHR PAM,D1 potentiator,D1 ag,D1 antagonist
COCCn1c(C)cc(O)c(C(c2ccccc2OC)N2CCN(c3ccccc3)CC2)c1=O (configuration not stated),0,45*,-3,0,-23
NC[C@H](Cc1ccccc1)NCCCCC1CCCCC1,0,2,-1,-4,.
CSc1cccc(NC(=O)C(c2ccccc2)N2Cc3ccccc3C2=O)c1 (configuration not stated),1,-5,7,2,-9
COc1cc(NC(=O)c2ccccn2)cc(OC)c1OC,0,30*,-2,0,17
COc1ccccc1/C=C/C(=O)NCC(=O)N/N=C/c1ccc2c(c1)OCO2,0,-2,4,-4,6
N#Cc1ccccc1COC(=O)c1ccc2c(c1)OCO2,0,3,-2,3,-42*
CN(C)c1ccc(S(=O)(=O)N2CCCCC2)cc1NC(=O)CN1C(=O)NC2(CCCC2)C1=O,-1,7,4,-1,-42*
CCOC(=O)c1cccc(NC(=O)c2cc3ccccc3o2)c1,0,-7,4,6,-42*
Cc1ccc(OCC(=O)O/N=C(\N)c2ccncc2)c(C)c1,-1,9,.,7,-31*
CCCN(C(=O)c1ccc2c(SCC(=O)O)c3c(nc2c1)CCC3)c1cccc(C)c1,0,-5,-5,0,-39*
CCN1C(=NCCc2c[nH]c3ccccc23)N[C@@H](c2ccccc2)C(C(=O)OC)=C1C,3,2,-4,49*!,-9
COc1ccc(CN2CCN(CC(O)Cn3c4ccccc4c4ccccc43)CC2)cc1 (configuration not stated),1,5,-6,23,-94*
COc1ccc(N2C(=O)C3C4C=CC(CC4)C3C2=O)c([N+](=O)[O-])c1 (configuration not stated),0,39*,1,3,24
Cn1c(=O)n(Cc2ccc(Cl)cc2)c2ccccc21,0,-7,-5,-3,-33*
Cc1ccc(C)c(NC(=O)C2CCN(c3cc(C)nc4c(-c5ccc(Cl)cc5)c(C)nn34)CC2)c1,0,3,2,1,11
COCCNC(=O)CCc1c(C)nc2c(c(C)nn2-c2ccc(C)cc2)c1C,0,1,-1,3,-4
CC(C)(C)C(=O)Nc1c(C(=O)N2CCN(c3ccc(F)cc3)CC2)oc2ccccc12,0,-3,-8,2,-2
COc1ccnc(Oc2ccccc2)c1C#N,-1,-6,-3,1,5
COc1ccccc1OCCNC(=O)Cc1ccc(Cl)c(Cl)c1,-3,-5,-3,4,-34*
COc1ccc(C(=O)N2CCCC(O)C2)cc1OC1CCN(C(C)C)CC1 (configuration not stated),0,-4,-4,1,-3
COc1ccc(C(=O)N/C(=C\c2ccc([N+](=O)[O-])cc2)C(=O)NC(CCSC)C(=O)O)cc1 (configuration not stated),22,-8,0,111*,-33*
Cc1cc(C(=O)N2CCN(c3ccc([N+](=O)[O-])cc3)CC2)no1,0,4,-1,12,-26
O=C(COc1ccc2c(c1)CCC2)N1CCN(c2cccc(C(F)(F)F)c2)CC1,0,20,-2,8,-44*
COC(=O)CNC(=O)C1CCN(c2nc(C)cc(C)n2)CC1,0,-5,-2,7,5
CCOC(=O)N1CCN(C(=O)CNS(=O)(=O)c2cccs2)CC1,0,-4,6,2,5
COc1ccc(OCC2NCCc3cc(OC)c(OC)cc32)cc1 (configuration not stated),1,1,-3,7,-9

# High-throughput results from PubChem.
